# Data published in PubChem BioAssay AID686960 (The Scripps Research Institute Molecular Screening Center, 2013).
# This is one part of the list. Values without a mark were called inactive. No stated cut-off is given here; in the data, active means IC50 below about 10 µM; inactive means the rest.
# Experiment: inhibitors of DNA CAG/GTC TO-PRO-1 complex, dose response, counter-screen for rCAG RNA repeat binder project, biochemical, fluorescence, TO-PRO-1 dye (AID 686960)
# Settings: DNA CAG/GTC duplex TO-PRO-1 dye displacement fluorescence
compound,measurement,value
O=C1CC(=O)N(Cc2ccccc2)C(=O)N1CCCCCCN1C(=O)CC(=O)N(Cc2ccccc2)C1=O,IC50,11.5 µM
